Source: PubChem BioAssay AID1159580 (chemical genetic matrix, 2015)
Out of some 5,500 compounds screened, about 2,000 (36%) were called active. Roughly 18% stayed inconclusive and do not appear here. Rule as the data show it: active = normalized growth mostly below about 0.91 (no sharp cut-off); inconclusive = no clear call, values can overlap the other calls; inactive = mostly above about 0.92. This is one part of the list.

Assay: chemical genetic growth profiling, strain panel (AID 1159580);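 also: tested at 20 µM; growth read once vehicle control cultures reached saturation at 30 °C; 1 = growth at the plate median or of vehicle wells; lower values mean less growth of the strain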
Details: growth OD

Measured: normalized growth

CC(=O)Nc1nnc(S(N)(=O)=O)s1
active: S. cerevisiae deletion strains, locus YKL190W, strain CNB1, stronger effect = lower value 0.569 | S. cerevisiae deletion strains, locus YKR001C, strain vps1, stronger effect = lower value 0.884 | S. cerevisiae deletion strains, locus YLR039C, strain RIC1, stronger effect = lower value 0.423 | S. cerevisiae deletion strains, locus YLR058C, strain SHM2, stronger effect = lower value 0.837 | S. cerevisiae deletion strains, locus YLR262C, strain YPT6, stronger effect = lower value 0.321 | S. cerevisiae deletion strains, locus YLR330W, strain CHS5, stronger effect = lower value 0.557 | S. cerevisiae deletion strains, locus YLR342W, strain FKS1 (second series), stronger effect = lower value 0.496 | S. cerevisiae deletion strains, locus YLR418C, strain cdc73, stronger effect = lower value 0.637 | S. cerevisiae deletion strains, locus YML016C, strain PPZ1, stronger effect = lower value 0.412 | S. cerevisiae deletion strains, locus YMR263W, strain SAP30, stronger effect = lower value 0.809 | S. cerevisiae deletion strains, locus YMR307W, strain GAS1, stronger effect = lower value 0.439 | S. cerevisiae deletion strains, locus YNL067W, strain RPL9B, stronger effect = lower value 0.755 | S. cerevisiae deletion strains, locus YNL233W, strain BNI4, stronger effect = lower value 0.792 | S. cerevisiae deletion strains, locus YNL307C, strain MCK1, stronger effect = lower value 0.846 | S. cerevisiae deletion strains, locus YNL322C, strain KRE1, stronger effect = lower value 0.592 | S. cerevisiae deletion strains, locus YOL006C, strain TOP1, stronger effect = lower value 0.141 | S. cerevisiae deletion strains, locus YOR061W, strain CKA2, stronger effect = lower value 0.702 | S. cerevisiae deletion strains, locus YOR069W, strain VPS5, stronger effect = lower value 0.826 | S. cerevisiae deletion strains, locus YPL241C, strain CIN2, stronger effect = lower value 0.645 | S. cerevisiae deletion strains, strain wtn01, stronger effect = lower value 0.874 | S. cerevisiae strains, strain wild type, stronger effect = lower value 0.533
inactive: S. cerevisiae deletion strains, locus YKL009W, strain mrt4, stronger effect = lower value 1.03 | S. cerevisiae deletion strains, locus YKL068W, stronger effect = lower value 1 | S. cerevisiae deletion strains, locus YKL085W, strain MDH1 (second series), stronger effect = lower value 1.01 | S. cerevisiae deletion strains, locus YKL085W, strain MDH1, stronger effect = lower value 1.01 | S. cerevisiae deletion strains, locus YKL160W, strain elf1, stronger effect = lower value 1 | S. cerevisiae deletion strains, locus YKR026C, strain gcn3, stronger effect = lower value 1 | S. cerevisiae deletion strains, locus YKR091W, strain srl3, stronger effect = lower value 1.01 | S. cerevisiae deletion strains, locus YLL001W, strain dnm1, stronger effect = lower value 1.01 | S. cerevisiae deletion strains, locus YLL026W, stronger effect = lower value 1.01 | S. cerevisiae deletion strains, locus YLL041C, strain sdh2, stronger effect = lower value 1.01 | S. cerevisiae deletion strains, locus YLR027C, strain aat2, stronger effect = lower value 1.01 | S. cerevisiae deletion strains, locus YLR102C, strain apc9, stronger effect = lower value 0.99 | S. cerevisiae deletion strains, locus YLR113W, strain HOG1, stronger effect = lower value 0.982 | S. cerevisiae deletion strains, locus YLR221C, strain rsa3, stronger effect = lower value 0.986 | S. cerevisiae deletion strains, locus YLR258W, strain gsy2, stronger effect = lower value 1.01 | S. cerevisiae deletion strains, locus YLR262C, strain YPT6 (second series), stronger effect = lower value 1.04 | S. cerevisiae deletion strains, locus YLR268W, strain sec22, stronger effect = lower value 0.895 | S. cerevisiae deletion strains, locus YLR320W, strain mms22, stronger effect = lower value 0.99 | S. cerevisiae deletion strains, locus YLR342W, strain FKS1, stronger effect = lower value 1.02 | S. cerevisiae deletion strains, locus YLR357W, strain rsc2, stronger effect = lower value 1 | S. cerevisiae deletion strains, locus YLR370C, strain arc18, stronger effect = lower value 0.996 | S. cerevisiae deletion strains, locus YLR371W, strain rom2, stronger effect = lower value 0.945 | S. cerevisiae deletion strains, locus YLR384C, strain iki3, stronger effect = lower value 1 | S. cerevisiae deletion strains, locus YML032C, strain rad52, stronger effect = lower value 1.01 | S. cerevisiae deletion strains, locus YML120C, strain ndi1, stronger effect = lower value 1.02 | S. cerevisiae deletion strains, locus YML124C, strain tub3, stronger effect = lower value 1.01 | S. cerevisiae deletion strains, locus YMR058W, strain fet3, stronger effect = lower value 1.02 | S. cerevisiae deletion strains, locus YMR078C, strain ctf18, stronger effect = lower value 0.994 | S. cerevisiae deletion strains, locus YMR125W, strain sto1, stronger effect = lower value 0.989 | S. cerevisiae deletion strains, locus YMR129W, stronger effect = lower value 1.02 | S. cerevisiae deletion strains, locus YMR205C, strain PFK2, stronger effect = lower value 1.01 | S. cerevisiae deletion strains, locus YMR223W, strain ubp8, stronger effect = lower value 0.904 | S. cerevisiae deletion strains, locus YMR231W, strain pep5, stronger effect = lower value 0.993 | S. cerevisiae deletion strains, locus YNL071W, strain lat1, stronger effect = lower value 1.01 | S. cerevisiae deletion strains, locus YNL128W, strain TEP1, stronger effect = lower value 1 | S. cerevisiae deletion strains, locus YNL175C, strain NOP13, stronger effect = lower value 1.03 | S. cerevisiae deletion strains, locus YNL183C, strain NPR1, stronger effect = lower value 0.959 | S. cerevisiae deletion strains, locus YNL197C, strain WHI3, stronger effect = lower value 1 | S. cerevisiae deletion strains, locus YNL209W, strain ssb2, stronger effect = lower value 1.01 | S. cerevisiae deletion strains, locus YNL224C, strain SQS1, stronger effect = lower value 0.996 | S. cerevisiae deletion strains, locus YNL248C, strain rpa49, stronger effect = lower value 0.971 | S. cerevisiae deletion strains, locus YNL250W, strain rad50, stronger effect = lower value 1.01 | S. cerevisiae deletion strains, locus YNL271C, strain bni1, stronger effect = lower value 1.01 | S. cerevisiae deletion strains, locus YNL298W, strain CLA4, stronger effect = lower value 1 | S. cerevisiae deletion strains, locus YNL322C, strain KRE1 (second series), stronger effect = lower value 1.01 | S. cerevisiae deletion strains, locus YNR049C, strain mso1, stronger effect = lower value 1.02 | S. cerevisiae deletion strains, locus YNR052C, strain pop2, stronger effect = lower value 0.995 | S. cerevisiae deletion strains, locus YOL012C, strain htz1 0.275 | S. cerevisiae deletion strains, locus YOL147C, strain pex11, stronger effect = lower value 1.01 | S. cerevisiae deletion strains, locus YOR001W, strain rrp6, stronger effect = lower value 1.02 | S. cerevisiae deletion strains, locus YOR070C, strain gyp1, stronger effect = lower value 1 | S. cerevisiae deletion strains, locus YOR080W, strain dia2, stronger effect = lower value 1.01 | S. cerevisiae deletion strains, locus YOR083W, strain WHI5 (second series), stronger effect = lower value 1.02 | S. cerevisiae deletion strains, locus YOR083W, strain WHI5, stronger effect = lower value 0.993 | S. cerevisiae deletion strains, locus YOR106W, strain vam3, stronger effect = lower value 1.02 | S. cerevisiae deletion strains, locus YOR136W, strain idh2, stronger effect = lower value 0.979 | S. cerevisiae deletion strains, locus YOR144C, strain elg1, stronger effect = lower value 1.01 | S. cerevisiae deletion strains, locus YOR184W, strain ser1, stronger effect = lower value 0.885 | S. cerevisiae deletion strains, locus YOR231W, strain MKK1, stronger effect = lower value 0.987 | S. cerevisiae deletion strains, locus YOR265W, strain rbl2, stronger effect = lower value 1.01 | S. cerevisiae deletion strains, locus YOR270C, strain vph1, stronger effect = lower value 1 | S. cerevisiae deletion strains, locus YOR290C, strain snf2, stronger effect = lower value 1 | S. cerevisiae deletion strains, locus YOR316C, strain cot1, stronger effect = lower value 0.982 | S. cerevisiae deletion strains, locus YPL051W, strain arl3, stronger effect = lower value 1 | S. cerevisiae deletion strains, locus YPL078C, strain atp4, stronger effect = lower value 1.02 | S. cerevisiae deletion strains, locus YPL106C, strain sse1, stronger effect = lower value 0.998 | S. cerevisiae deletion strains, locus YPL240C, strain hsp82, stronger effect = lower value 1 | S. cerevisiae deletion strains, locus YPL256C, strain CLN2, stronger effect = lower value 0.992 | S. cerevisiae deletion strains, locus YPR119W, strain clb2, stronger effect = lower value 1.01 | S. cerevisiae deletion strains, locus YPR141C, strain kar3, stronger effect = lower value 1.01 | S. cerevisiae deletion strains, locus YPR163C, strain tif3, stronger effect = lower value 0.987 | S. cerevisiae deletion strains, locus YPR167C, strain met16, stronger effect = lower value 0.964
